# Reference: PubChem BioAssay (NCATS)
# Inconclusive results are not listed. A call without a number means that no potency is given here. Active and inactive are the calls of the source. Calls come from the whole dose curve; as a rule, active = well fitted activation curve with a large enough effect; inconclusive = small, poorly fitted or top-dose-only effect; inactive = no such curve, though single readings can be large or run the other way.
# Target: Rap guanine nucleotide exchange factor 3 (Homo sapiens) (UniProt O95398)
# Test: Confirmatory qHTS for agonist of cAMP-regulated guanine nucleotide exchange factor 3 (EPAC1) (AID 1645881);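 note: EPAC1 catalysed release of BODIPY-GDP from Rap1B seen as fluorescence loss; nearly all actives have a fitted effect of over 75% in size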
# Conditions: EPAC1 Rap1B BODIPY-GDP exchange fluorescence; series mostly up to 154 µM
# Rap guanine nucleotide exchange factor 3 (Homo sapiens), sequence (O95398 whole entry, looked up): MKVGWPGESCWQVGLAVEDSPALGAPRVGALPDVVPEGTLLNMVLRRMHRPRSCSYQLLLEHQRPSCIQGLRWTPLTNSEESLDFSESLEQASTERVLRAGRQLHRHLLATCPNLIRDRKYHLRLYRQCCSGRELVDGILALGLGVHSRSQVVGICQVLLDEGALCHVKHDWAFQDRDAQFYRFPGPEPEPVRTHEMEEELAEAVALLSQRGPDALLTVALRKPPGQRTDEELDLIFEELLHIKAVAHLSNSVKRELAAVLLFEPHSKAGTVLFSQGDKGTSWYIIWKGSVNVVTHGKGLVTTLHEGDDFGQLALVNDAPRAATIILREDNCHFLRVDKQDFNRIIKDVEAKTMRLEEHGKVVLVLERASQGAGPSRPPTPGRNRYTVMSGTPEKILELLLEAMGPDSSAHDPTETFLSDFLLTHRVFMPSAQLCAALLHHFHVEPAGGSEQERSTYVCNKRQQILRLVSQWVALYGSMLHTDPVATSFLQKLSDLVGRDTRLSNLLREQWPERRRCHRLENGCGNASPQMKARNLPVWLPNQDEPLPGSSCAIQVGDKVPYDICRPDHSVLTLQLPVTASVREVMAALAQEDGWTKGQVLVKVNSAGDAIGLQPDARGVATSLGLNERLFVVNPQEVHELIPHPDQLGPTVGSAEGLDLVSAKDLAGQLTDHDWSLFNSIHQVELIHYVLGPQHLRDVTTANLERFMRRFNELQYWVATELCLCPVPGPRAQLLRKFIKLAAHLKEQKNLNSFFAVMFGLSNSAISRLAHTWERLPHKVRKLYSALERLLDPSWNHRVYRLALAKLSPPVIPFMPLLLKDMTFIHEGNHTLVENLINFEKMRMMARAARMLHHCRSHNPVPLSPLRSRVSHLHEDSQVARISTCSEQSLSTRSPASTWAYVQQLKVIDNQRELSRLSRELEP
row,Structure (SMILES),Potency
1,CCCC[C@H]1COCCS(=O)(=O)N1Cc1ccc(Br)cc1,inactive
2,CN(CC(=O)Nc1ccc(F)cc1)C(=O)COC(=O)C1CCN(c2ccc(C(F)(F)F)cn2)CC1,inactive
3,Cc1cc(-c2ccc(/C=N/n3cnnc3)o2)ccc1Cl,inactive
4,CCCCC[C@@H](C)N1C[C@H](COCc2ccccc2)Oc2cc(N3CC[C@@H](O)C3)ccc2S1(=O)=O,inactive
5,O=C(O)c1cc(NN=Nc2cccc([N+](=O)[O-])c2)cc([N+](=O)[O-])c1,inactive
6,Cc1cccc(N2C(=O)C(O)=C(C(=O)c3cccs3)C2c2cccc(Oc3ccccc3)c2)n1 (stereo not drawn),inactive
7,C=CCNC(=O)c1oc2ccc(S(=O)(=O)N(CC)CC)cc2c1C,inactive
8,CC(C)CCOP(=O)(c1ccc(N(C)C)cc1)C(O)c1ccc(Cl)cc1Cl (stereo not drawn),inactive
9,C[C@H](CO)N1C[C@H](C)[C@@H](CN(C)Cc2ccc(Cl)c(Cl)c2)Oc2c(NC(=O)CCC(F)(F)F)cccc2C1=O,inactive
10,CC(C)C[C@H](NC(=O)C1(c2ccccc2)CCN(C(=O)OC(C)(C)C)CC1)C(=O)N1CCC[C@H]1C(=O)O,inactive
11,Cc1cc(C)cc(N(CC(=O)Nc2ccc(C(F)(F)F)cc2)S(=O)(=O)c2c(C)[nH]c(=O)[nH]c2=O)c1,inactive
12,COCOCCn1cc(CN2CCS(=O)(=O)N(Cc3ccc(-c4ccc(OC)cc4)cc3)C(CC(C)C)C2=O)nn1 (stereo not drawn),inactive
13,O=C(CSc1nccn1Cc1ccc(Cl)cc1)Nc1ccc2c(c1)OCO2,inactive
14,O=C(O)CCCC(=O)N1CCN(c2nc(-c3ccccc3Cl)c3cc(Br)ccc3n2)CC1,inactive
15,CCO[C@H]1OC(C(=O)NCc2ccccc2)=C[C@@H](c2ccc(C(F)(F)F)cc2)[C@@H]1CCCO,inactive
16,Cc1ccc(NS(=O)(=O)c2ccc(C(=O)N3CC(C)CC(C)C3)cc2)cc1 (stereo not drawn),inactive
17,COc1cc(/C=C(\C#N)C(=O)Nc2ccccc2C(=O)O)cc(Cl)c1OC,inactive
18,CC(C)(C)c1ccc(C(=O)N2CCCC(c3nc4c(nnn4Cc4cccc(F)c4)c(=O)[nH]3)C2)cc1 (stereo not drawn),inactive
19,COc1cc2nc(N3CCNCC3)nc(N)c2cc1OC,inactive
20,CCC(NC(=O)c1ccccc1NC(=O)c1ccco1)C(=O)NNC(=O)c1ccc(OC)cc1 (stereo not drawn),inactive

row,Structure (SMILES),Potency
1,NC(CSC(c1ccccc1)(c1ccccc1)c1cccc2ccccc12)C(=O)O (stereo not drawn),inactive
2,C[C@H]1CN([C@@H](C)CO)S(=O)(=O)c2ccc(Br)cc2O[C@@H]1CN(C)Cc1ccccc1,inactive
3,Cc1cc(C)c(OCC(=O)N(Cc2ccco2)Cc2ccco2)c(C)c1,inactive
4,O=C(Nc1ccccc1N1CCCCC1)c1cnccn1,inactive
5,CCOc1ccccc1CNC(=O)Cn1nc(C)c2c(C)n(-c3ccc(C)cc3)nc2c1=O,inactive
6,CCCCOC(=O)C1=C(C)Nc2nnnn2C1c1ccccc1Cl (stereo not drawn),inactive
7,CCc1ccc2c(c1)NC(=O)C2(C)Cc1ccc(C(F)(F)F)o1 (stereo not drawn),inactive
8,COC(=O)CC1(c2ccc(OC)cc2)C(=O)c2ccccc2C1=O,inactive
9,COc1ccc(N2C(=O)CSC23C(=O)N(Cc2cccc(C(F)(F)F)c2)c2ccccc23)cc1 (stereo not drawn),inactive
10,CCC(C)(C)c1ccc(OCC(=O)N(C)C)c(C(C)(C)CC)c1,inactive
11,Cc1ccc(N=Cc2cc3c(cc2[N+](=O)[O-])OCO3)cc1[N+](=O)[O-],inactive
12,CCCCn1c(CNC(=O)C23CC4CC(CC(C4)C2)C3)nnc1SCC(=O)Nc1nnc(C)s1,inactive
13,CCCC[C@@H]1C[C@H]1[C@@H](NC(=O)c1ccco1)c1ccc(Cl)cc1,inactive
14,Cc1ccc(C)c(S(=O)(=O)N2CCN(C(=O)/C=C/c3ccco3)CC2)c1,inactive
15,CC1=CCC[C@@H]2[C@@](C)(CC/C(C)=C/C(=O)O)[C@H](C)CC[C@@]12C,inactive
16,Cc1cccc(NC(=O)c2ccc(-n3cncn3)c([N+](=O)[O-])c2)c1,inactive
17,CC1Sc2ccc(C#N)cc2N(Cc2cccc(C(F)(F)F)c2)C1=O (stereo not drawn),inactive
18,C=CCn1c(SCC(=O)Nc2cc(Cl)ccc2C(=O)O)nc2sc(C)c(C)c2c1=O,inactive
19,COc1ccc(N2C(=O)Cc3cc(OC)c(OC)cc3C2c2ccc(F)cc2)cc1 (stereo not drawn),inactive

# Target: Rap guanine nucleotide exchange factor 4 (Homo sapiens) (UniProt Q8WZA2)
# Test: Confirmatory qHTS for agonist of cAMP-regulated guanine nucleotide exchange factor 4 (EPAC2) (AID 1645884);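 note: nucleotide exchange releases bodipy-GDP from Rap1 and this lowers its fluorescence; nearly all actives have a fitted effect of over 65% in size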; note: potency is the fitted concentration of half-maximal effect
# Conditions: EPAC2 GEF activity, Rap1B-BODIPY-GDP fluorescence; series mostly up to 154 µM
# Rap guanine nucleotide exchange factor 4 (Homo sapiens), sequence (Q8WZA2 whole entry, looked up): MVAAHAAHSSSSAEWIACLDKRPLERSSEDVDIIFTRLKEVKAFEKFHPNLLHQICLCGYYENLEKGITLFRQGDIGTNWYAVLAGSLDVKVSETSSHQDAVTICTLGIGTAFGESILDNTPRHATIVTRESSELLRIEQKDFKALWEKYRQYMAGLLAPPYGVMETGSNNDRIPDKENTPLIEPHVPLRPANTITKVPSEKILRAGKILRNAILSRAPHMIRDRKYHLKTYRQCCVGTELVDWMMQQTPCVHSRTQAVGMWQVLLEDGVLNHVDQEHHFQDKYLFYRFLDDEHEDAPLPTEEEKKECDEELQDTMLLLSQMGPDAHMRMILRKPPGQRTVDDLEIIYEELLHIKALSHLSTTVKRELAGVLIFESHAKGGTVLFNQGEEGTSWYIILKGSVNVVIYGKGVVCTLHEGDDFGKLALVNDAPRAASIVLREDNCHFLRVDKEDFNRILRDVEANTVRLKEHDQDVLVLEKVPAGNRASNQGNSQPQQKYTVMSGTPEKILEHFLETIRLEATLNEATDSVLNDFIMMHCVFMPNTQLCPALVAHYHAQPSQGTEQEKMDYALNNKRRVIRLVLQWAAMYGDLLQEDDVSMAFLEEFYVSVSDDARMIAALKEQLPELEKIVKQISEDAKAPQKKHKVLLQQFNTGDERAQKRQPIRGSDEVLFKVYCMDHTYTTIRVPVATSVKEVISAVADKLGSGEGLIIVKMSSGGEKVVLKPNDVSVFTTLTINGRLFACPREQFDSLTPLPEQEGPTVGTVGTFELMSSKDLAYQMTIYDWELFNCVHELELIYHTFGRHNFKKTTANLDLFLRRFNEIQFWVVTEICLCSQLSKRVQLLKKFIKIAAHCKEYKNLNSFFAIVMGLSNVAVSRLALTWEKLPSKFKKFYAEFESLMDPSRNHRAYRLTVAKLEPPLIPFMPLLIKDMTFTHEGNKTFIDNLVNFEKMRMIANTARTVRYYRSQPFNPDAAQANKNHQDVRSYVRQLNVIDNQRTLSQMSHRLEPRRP
Structure (SMILES),Potency,activation
CCCC[C@H]1COCCS(=O)(=O)N1Cc1ccc(Br)cc1,inactive,
CN(CC(=O)Nc1ccc(F)cc1)C(=O)COC(=O)C1CCN(c2ccc(C(F)(F)F)cn2)CC1,inactive,
Cc1cc(-c2ccc(/C=N/n3cnnc3)o2)ccc1Cl,inactive,
CCCCC[C@@H](C)N1C[C@H](COCc2ccccc2)Oc2cc(N3CC[C@@H](O)C3)ccc2S1(=O)=O,inactive,
O=C(O)c1cc(NN=Nc2cccc([N+](=O)[O-])c2)cc([N+](=O)[O-])c1,,"1.11% [at 17.1 µM, percent relative to cAMP agonist control] (inactive)"
Cc1cccc(N2C(=O)C(O)=C(C(=O)c3cccs3)C2c2cccc(Oc3ccccc3)c2)n1 (stereo not drawn),inactive,
C=CCNC(=O)c1oc2ccc(S(=O)(=O)N(CC)CC)cc2c1C,inactive,
CC(C)CCOP(=O)(c1ccc(N(C)C)cc1)C(O)c1ccc(Cl)cc1Cl (stereo not drawn),inactive,
C[C@H](CO)N1C[C@H](C)[C@@H](CN(C)Cc2ccc(Cl)c(Cl)c2)Oc2c(NC(=O)CCC(F)(F)F)cccc2C1=O,inactive,
CC(C)C[C@H](NC(=O)C1(c2ccccc2)CCN(C(=O)OC(C)(C)C)CC1)C(=O)N1CCC[C@H]1C(=O)O,inactive,
Cc1cc(C)cc(N(CC(=O)Nc2ccc(C(F)(F)F)cc2)S(=O)(=O)c2c(C)[nH]c(=O)[nH]c2=O)c1,inactive,
COCOCCn1cc(CN2CCS(=O)(=O)N(Cc3ccc(-c4ccc(OC)cc4)cc3)C(CC(C)C)C2=O)nn1 (stereo not drawn),inactive,
O=C(CSc1nccn1Cc1ccc(Cl)cc1)Nc1ccc2c(c1)OCO2,inactive,
O=C(O)CCCC(=O)N1CCN(c2nc(-c3ccccc3Cl)c3cc(Br)ccc3n2)CC1,inactive,
CCO[C@H]1OC(C(=O)NCc2ccccc2)=C[C@@H](c2ccc(C(F)(F)F)cc2)[C@@H]1CCCO,inactive,
Cc1ccc(NS(=O)(=O)c2ccc(C(=O)N3CC(C)CC(C)C3)cc2)cc1 (stereo not drawn),inactive,
COc1cc(/C=C(\C#N)C(=O)Nc2ccccc2C(=O)O)cc(Cl)c1OC,inactive,
CC(C)(C)c1ccc(C(=O)N2CCCC(c3nc4c(nnn4Cc4cccc(F)c4)c(=O)[nH]3)C2)cc1 (stereo not drawn),inactive,
COc1cc2nc(N3CCNCC3)nc(N)c2cc1OC,100 µM (active),
CCC(NC(=O)c1ccccc1NC(=O)c1ccco1)C(=O)NNC(=O)c1ccc(OC)cc1 (stereo not drawn),,"0.808% [at 17.1 µM, percent relative to cAMP agonist control] (inactive)"

Structure (SMILES),Potency,activation
NC(CSC(c1ccccc1)(c1ccccc1)c1cccc2ccccc12)C(=O)O (stereo not drawn),,"-1.78% [at 17.1 µM, percent relative to cAMP agonist control] (inactive)"
C[C@H]1CN([C@@H](C)CO)S(=O)(=O)c2ccc(Br)cc2O[C@@H]1CN(C)Cc1ccccc1,inactive,
Cc1cc(C)c(OCC(=O)N(Cc2ccco2)Cc2ccco2)c(C)c1,inactive,
O=C(Nc1ccccc1N1CCCCC1)c1cnccn1,,"0% [at 17.1 µM, percent relative to cAMP agonist control] (inactive)"
CCOc1ccccc1CNC(=O)Cn1nc(C)c2c(C)n(-c3ccc(C)cc3)nc2c1=O,,"-0.659% [at 17.1 µM, percent relative to cAMP agonist control] (inactive)"
CCCCOC(=O)C1=C(C)Nc2nnnn2C1c1ccccc1Cl (stereo not drawn),inactive,
CCc1ccc2c(c1)NC(=O)C2(C)Cc1ccc(C(F)(F)F)o1 (stereo not drawn),inactive,
COC(=O)CC1(c2ccc(OC)cc2)C(=O)c2ccccc2C1=O,inactive,
COc1ccc(N2C(=O)CSC23C(=O)N(Cc2cccc(C(F)(F)F)c2)c2ccccc23)cc1 (stereo not drawn),inactive,
CCC(C)(C)c1ccc(OCC(=O)N(C)C)c(C(C)(C)CC)c1,inactive,
Cc1ccc(N=Cc2cc3c(cc2[N+](=O)[O-])OCO3)cc1[N+](=O)[O-],,"-8.35% [at 17.1 µM, percent relative to cAMP agonist control] (inactive)"
CCCCn1c(CNC(=O)C23CC4CC(CC(C4)C2)C3)nnc1SCC(=O)Nc1nnc(C)s1,,"3.57% [at 17.1 µM, percent relative to cAMP agonist control] (inactive)"
CCCC[C@@H]1C[C@H]1[C@@H](NC(=O)c1ccco1)c1ccc(Cl)cc1,inactive,
Cc1ccc(C)c(S(=O)(=O)N2CCN(C(=O)/C=C/c3ccco3)CC2)c1,inactive,
CC1=CCC[C@@H]2[C@@](C)(CC/C(C)=C/C(=O)O)[C@H](C)CC[C@@]12C,,"7.29% [at 17.1 µM, percent relative to cAMP agonist control] (inactive)"
Cc1cccc(NC(=O)c2ccc(-n3cncn3)c([N+](=O)[O-])c2)c1,,"2.79% [at 17.1 µM, percent relative to cAMP agonist control] (inactive)"
CC1Sc2ccc(C#N)cc2N(Cc2cccc(C(F)(F)F)c2)C1=O (stereo not drawn),inactive,
C=CCn1c(SCC(=O)Nc2cc(Cl)ccc2C(=O)O)nc2sc(C)c(C)c2c1=O,,"10.1% [at 17.1 µM, percent relative to cAMP agonist control] (inactive)"
COc1ccc(N2C(=O)Cc3cc(OC)c(OC)cc3C2c2ccc(F)cc2)cc1 (stereo not drawn),inactive,
